Rv3671c inh – Rv3671c serine protease inhibitors, primary screen, biochemical, fluorescence polarization, M. tuberculosis H37Rv; AID 2606, 2010; inhibition, % at 5.96 µM; P9WHR9; 320,000 tested, 0.048% active; in the data active = inhibition above about 38%;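 note: extracellular domain of Rv3671c used as enzyme; 0% = enzyme with DMSO and 100% = no enzyme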
UGM FP inh – M. tuberculosis UGM enzyme inhibitors, primary screen, biochemical, fluorescence polarization, single point. UDP-galactopyranose mutase (Mycobacterium tuberculosis (strain ATCC 25618 / H37Rv)), …. purified UGM, fluorescence polarization probe displacement. inhibition, % at 10 µM. 320,000 tested, 0.06% active. AID 504406, 2011; in the data active = inhibition above about 10%, passing the limit was not always enough
FBA Mtb inh – Mtb FBA enzyme inhibitors, primary screen, biochemical, fluorescence, strain H37Rv | inhibition, % at 1 µM | AID 588726, 2011 | 360,000 tested, 2.3% active | Fructose-bisphosphate aldolase (Mycobacterium tuberculosis (strain ATCC 25618 / H37Rv)), … | purified M. tuberculosis FBA, fluorescence read-out; in the data active = inhibition above about 27%;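 note: 0% = vehicle and 100% = reference inhibitor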
Target sequence (P9WQA3 whole entry, looked up): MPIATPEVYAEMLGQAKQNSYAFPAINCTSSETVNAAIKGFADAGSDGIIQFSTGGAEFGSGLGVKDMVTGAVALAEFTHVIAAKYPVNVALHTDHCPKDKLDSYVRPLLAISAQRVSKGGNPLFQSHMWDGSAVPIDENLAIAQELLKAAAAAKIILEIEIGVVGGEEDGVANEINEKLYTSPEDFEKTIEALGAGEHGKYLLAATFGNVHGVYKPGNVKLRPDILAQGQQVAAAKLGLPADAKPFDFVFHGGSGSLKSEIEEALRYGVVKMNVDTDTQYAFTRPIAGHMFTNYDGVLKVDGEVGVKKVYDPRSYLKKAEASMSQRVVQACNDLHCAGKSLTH
GDH-TPI inh – GDH-TPI coupling enzyme inhibitors, primary screen, artefact control for M. tuberculosis FBA inhibitor project, biochemical, absorbance, full deck; GDH-TPI coupled enzyme counterscreen, NADH absorbance; inhibition, % at 4.8 µM; 360,000 tested, 1.2% active; in the data active = inhibition above about 30%;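 note: 0% = DMSO wells and 100% = wells lacking the enzyme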
Mtb betalactam – beta-lactam sensitization of Mtb H37Rv, H37Rv | M. tuberculosis H37Rv growth with meropenem, percent inhibition | inhibition, % at 25 µM | 330,000 tested, 0.27% active; call rule not given here;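 note: growth measured after seven days incubation then overnight dye step; 0% = bacteria only wells and 100% = bacteria with antibiotic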
An asterisk follows results filed as active; x = not tested or not shown; + = active, no number. The list is not random: actives were taken first. Their share in the collection is about 3.5%.

SMILES	Rv3671c inh	UGM FP inh	FBA Mtb inh	GDH-TPI inh	Mtb betalactam
Cc1cccn2c(=O)c3cc(C(=O)N4CCC5(CC4)OCCO5)n(C)c3nc12	7	0	6	4	-1
CC1(C)CC(=O)C=C(Nc2cccc(Cl)c2Cl)C1	5	2	-1	-5	80
C=CCn1cc(C(=O)OC)c(=O)c2cc(S(=O)(=O)N3CCC(C)CC3)ccc21	-1	1	2	32*	-1
COc1cc2c(cc1OC)CN(C(=O)c1cc(C3CC3)nn1-c1ccccc1)CC2	-9	2	0	-1	1
Nc1nc2nccc(-c3ccc(Cl)cc3)n2n1	-4	2	+	34*	2
COc1ccc(-c2ccc(C(=O)NCc3ccc(F)c(F)c3)c3occc23)c(C)c1	x	x	10	4	x
Oc1c(Br)cc(C2N=C(c3ccccc3)NO2)cc1Br (stereo not drawn)	4	1	8	32*	-8
COc1ccccc1-c1coc2c(CN3CCCC(C)C3)c(O)ccc2c1=O (stereo not drawn)	-13	1	+	9	-5
COc1ccc(Nc2nc(-c3ccccc3)nc3ccccc23)cc1S(=O)(=O)N1CCOCC1	-107	0	7	40*	-4
c1ccc(-n2cc(CNCCc3cscn3)c(-c3ccc4c(c3)OCO4)n2)cc1	-3	4	13	-5	3
CC(C)(C)OC(=O)COc1cc(F)ccc1[N+](=O)[O-]	0	-3	1	0	1
CN(C)c1ccc(/C=N\Nc2ccccn2)cc1	5	1	2	76*	-4
COc1ccc(CCNc2oc(-c3ccc(OC)c(OC)c3)nc2C#N)cc1	0	-1	+	36*	-5
COC(=O)c1sccc1-c1ccc(C(=O)Nc2cccnc2)o1	-13	-1	1	34*	-20
N#CCCn1cc(C(=O)Nc2ccc([N+](=O)[O-])cc2)c(-c2ccccc2)n1	-3	1	-1	38*	-4
CCN1C(=O)CSc2ccc(C(=O)NCc3ccccc3)cc21	-6	-2	3	-2	-7
CC(=O)Nc1ccc(CN2CCN(CCc3ccccc3)C(CCO)C2)cc1 (stereo not drawn)	-1	-1	-3	8	-8
O=C(/C=C/Nc1cccc([N+](=O)[O-])c1)c1ccco1	6	-1	-2	35*	5
Cc1nccc2c1[nH]c1ccc(Br)cc12	-2	5	7	9	7
CC(=O)Nc1ccc(N/C=C/C(=O)C(C)(C)C)cc1	1	-3	2	42*	8
Cc1ccc(NC(=S)N2CCC(N(C)CC3CCCO3)CC2)cc1 (stereo not drawn)	10	-2	2	11	-9
COc1ccc(C(=O)N2CCOC2CNC(=O)C(=O)NCc2ccccc2)cc1 (stereo not drawn)	x	x	-2	2	x
O=C1CCCC/C1=C\Nc1ccc(S(=O)(=O)Nc2cnc3ccccc3n2)cc1	-3	1	4	38*	13
N#Cc1c(N)n(CCCN2CCOCC2)c2nc3ccccc3nc12	-5	0	192*	18	-2
CC1CCN(Cc2cc(=O)oc3cc(O)c(Cl)cc23)CC1	6	1	+	12	-3
SMILES	Rv3671c inh	UGM FP inh	FBA Mtb inh	GDH-TPI inh	Mtb betalactam
CC(=O)Nc1ccc(S(=O)(=O)C(C#N)c2nc3ccccc3nc2NCCO)cc1 (stereo not drawn)	1	1	+	23	-13
CNc1oc(/C=C/c2cccc(OC)c2)nc1C#N	4	0	+	28	6
COc1cccc(-n2c(-c3ccco3)nc3nc4ccccc4nc32)c1	-3	-3	7	10	-5
C/C=C(/C)C(=O)OC1c2c(ccc3ccc(=O)oc23)OC(C)(C)C1OC(=O)/C(C)=C\C (stereo not drawn)	-19	3	12	16	3
CN1c2ccccc2C(O)=C(C(=S)Nc2ccc(Cl)cc2)S1(=O)=O	7	1	1	48*	59
O=C(O)C1=CCNCC1	-3	0	1	0	-3
COC(=O)Cc1c(C)c2ccc(OCC(=O)N3CCCC3)c(C)c2oc1=O	2	-1	151*	22	-11
O=S(=O)(Nc1ccccc1)c1ccc(-c2cnc(C3CC3)o2)cc1	4	-1	18	6	-3
COc1ccc(/C=C2/N=C(SC)NC2=O)cc1OC	9	1	-6	40*	-4
COc1ccc(/C=C(/NC(=O)c2ccccc2)c2nc3ccccc3[nH]2)cc1OC	3	3	0	42*	-6
COc1ccc2ccccc2c1/C=N\NC(=O)c1cccnc1	-3	1	2	35*	-10
Cc1ccc(-c2ccc(/C=N/n3cnnc3)o2)cc1Cl	-8	1	7	36*	96
CCCN(CCC)CCNC(=O)CCC(=O)Nc1ccc2nc(N3CCN(C)CC3)cc(C)c2c1	0	9	+	16	3
Cc1ccc(C(=O)Nc2cc(=O)n(C)c(=O)n2C)o1	-2	-1	-3	33*	-19
Cc1cc(/C=C2\C(=O)NN(c3ccccc3)C2=O)c(C)n1-c1ccccc1O	-6	-3	-3	34*	-2
CC(C)(C)NC(=S)NNC(=O)c1cccc(Br)c1	10	2	-3	8	-6
COc1ccc2c(c1)[nH]c1c(=O)n(/N=C/c3ccc(OC)c(CN4CCCC4)c3)cnc12	1	-3	2	54*	-2
COc1ccc(C(=O)/C=C/c2ccc3c(c2)OCCO3)cc1	0	-1	2	36*	3
O=C(N/N=C/c1ccc([N+](=O)[O-])o1)c1ccccc1NS(=O)(=O)c1cccs1	5	1	1	32*	99
CC(=O)Oc1ccc2c3c(c(=O)oc2c1C)CCCC3	-9	2	+	2	41
O=C(Cn1c(=S)[nH]c2ccccc2c1=O)N1CCN(c2ccc(F)cc2)CC1	5	5	-4	-12	-9
Cc1cccc(N2C(=O)c3cccc4cccc(c34)C2=O)c1	4	-3	-1	15	1
CC(C)(C)CN1CCNC(=O)C1CC(=O)NCCN1CCCc2ccccc21 (stereo not drawn)	8	4	1	-4	-1
CN(C)c1ccc(/C=N/NC2=NS(=O)(=O)c3ccccc32)cc1	9	3	-5	23	3
CCOC(=O)c1ccc(Oc2c(C)oc3c(CN4CCN(C)CC4)c(O)ccc3c2=O)cc1	-10	2	157*	22	-16
NC(=O)c1ccccc1NC(=O)Nc1cccc(Cl)c1	8	-1	4	-2	-12
CC(=O)N1c2c(cc(Br)cc2S(=O)(=O)NCc2ccc(C)cc2)CC1C (stereo not drawn)	2	2	-4	-2	6
CCOC(=O)c1c(-c2ccccc2)cn2ccccc12	-2	2	168*	11	16

From PubChem BioAssay
